Reference: PubChem BioAssay (NCATS)
Values joined by “and” are separate entries in the source; they are usually repeats but may differ in a detail not shown here. Identical values can stand only once. Records with an inconclusive call do not appear. Active and inactive are the calls of the source. Calls come from the whole dose curve; as a rule, active = well fitted inhibition curve with a large enough effect; inconclusive = small, poorly fitted or top-dose-only effect; inactive = no such curve, though single readings can be large or run the other way.

Assays:
[1] = biological target: Cytochrome P450 2C9 (Homo sapiens) (UniProt P11712); test: qHTS Assay for Inhibitors and Substrates of Cytochrome P450 2C9 (AID 883); note: nearly all actives have a fitted effect of over 60% in size
Procedure, shortened: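 A luminogenic readout tracked human CYP2C9 (10nM) converting deoxyluciferin (100uM, at KM) in 25mM KPO4 during 60 min at 37C with regenerated NADPH. Values normalized to 57uM sulphaphenazole as complete inhibition.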

[2] = biological target: Cytochrome P450 3A4 (Homo sapiens) (UniProt P08684); test: qHTS Assay for Inhibitors and Substrates of Cytochrome P450 3A4 (AID 884); note: series mostly up to about 57 µM; nearly all actives have a fitted effect of over 50% in size
Procedure, shortened: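 20 nM human CYP3A4 with 25 uM Luciferin-PPXE (at KM) in 200 mM KPO4, preincubated 10 min with compound; NADPH regeneration started a 60 min RT reaction. Luciferin detected by luminescence, normalized to 57 uM ketoconazole as full inhibition.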

[3] = biological target: Cytochrome P450 2D6 (Homo sapiens) (UniProt P10635); test: qHTS Assay for Inhibitors and Substrates of Cytochrome P450 2D6 (AID 891);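 note: luciferin methyl ether substrate demethylated by CYP2D6 with NADPH regeneration; nearly all actives have a fitted effect of over 60% in size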
Procedure, shortened: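 Human CYP2D6 (5 nM) with 30 uM Luciferin-ME EGE (at Km) in 100 mM KPO4, compound preincubated 10 min, then NADPH regeneration system for 60 min at room temperature. Luciferin read by luminescence; normalized to 1.43 uM quinidine.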

[4] = biological target: Cytochrome P450 2C19 (Homo sapiens) (UniProt P33261); test: qHTS Assay for Inhibitors and Substrates of Cytochrome P450 2C19 (AID 899); note: nearly all actives have a fitted effect of over 60% in size
Procedure, shortened: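 NADPH-dependent conversion of Luciferin-H EGE (10uM, at KM) by 5nM enzyme in 50mM KPO4, 60 min at 37C following 10 min compound preincubation. Stopped with luciferin detection buffer; luminescence read after 20 min.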
% is set by controls: 0 for no effect and ±100 for the full control effect.

Cytochrome P450 3A4 (Homo sapiens), sequence (P08684 whole entry, looked up): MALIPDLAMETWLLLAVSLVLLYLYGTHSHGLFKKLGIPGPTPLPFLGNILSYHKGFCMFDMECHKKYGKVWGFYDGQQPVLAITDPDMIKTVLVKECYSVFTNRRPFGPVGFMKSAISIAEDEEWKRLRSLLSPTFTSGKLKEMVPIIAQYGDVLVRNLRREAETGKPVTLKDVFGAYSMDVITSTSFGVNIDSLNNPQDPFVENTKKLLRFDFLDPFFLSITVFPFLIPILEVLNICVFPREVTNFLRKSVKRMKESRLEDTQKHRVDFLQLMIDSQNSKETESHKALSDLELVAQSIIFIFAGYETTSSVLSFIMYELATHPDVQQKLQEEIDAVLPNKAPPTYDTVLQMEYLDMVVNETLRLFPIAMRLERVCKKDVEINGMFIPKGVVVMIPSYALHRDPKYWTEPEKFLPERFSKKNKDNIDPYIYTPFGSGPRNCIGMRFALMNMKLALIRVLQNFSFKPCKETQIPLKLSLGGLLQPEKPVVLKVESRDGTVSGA
Cytochrome P450 2C19 (Homo sapiens), sequence (P33261 whole entry, looked up): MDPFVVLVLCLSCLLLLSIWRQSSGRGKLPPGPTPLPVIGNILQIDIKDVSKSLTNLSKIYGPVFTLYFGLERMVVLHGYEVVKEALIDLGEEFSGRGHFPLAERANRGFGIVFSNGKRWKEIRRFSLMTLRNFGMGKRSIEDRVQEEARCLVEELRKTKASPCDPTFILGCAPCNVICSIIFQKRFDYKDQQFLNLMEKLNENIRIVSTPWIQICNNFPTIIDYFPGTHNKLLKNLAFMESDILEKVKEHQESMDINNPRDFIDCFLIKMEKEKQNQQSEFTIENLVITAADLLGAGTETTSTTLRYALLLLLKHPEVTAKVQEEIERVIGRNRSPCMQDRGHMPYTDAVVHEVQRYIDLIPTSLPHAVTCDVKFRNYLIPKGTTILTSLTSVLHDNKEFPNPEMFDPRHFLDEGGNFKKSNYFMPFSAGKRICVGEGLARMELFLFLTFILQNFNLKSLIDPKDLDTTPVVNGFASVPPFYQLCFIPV
Cytochrome P450 2C9 (Homo sapiens), sequence (P11712 whole entry, looked up): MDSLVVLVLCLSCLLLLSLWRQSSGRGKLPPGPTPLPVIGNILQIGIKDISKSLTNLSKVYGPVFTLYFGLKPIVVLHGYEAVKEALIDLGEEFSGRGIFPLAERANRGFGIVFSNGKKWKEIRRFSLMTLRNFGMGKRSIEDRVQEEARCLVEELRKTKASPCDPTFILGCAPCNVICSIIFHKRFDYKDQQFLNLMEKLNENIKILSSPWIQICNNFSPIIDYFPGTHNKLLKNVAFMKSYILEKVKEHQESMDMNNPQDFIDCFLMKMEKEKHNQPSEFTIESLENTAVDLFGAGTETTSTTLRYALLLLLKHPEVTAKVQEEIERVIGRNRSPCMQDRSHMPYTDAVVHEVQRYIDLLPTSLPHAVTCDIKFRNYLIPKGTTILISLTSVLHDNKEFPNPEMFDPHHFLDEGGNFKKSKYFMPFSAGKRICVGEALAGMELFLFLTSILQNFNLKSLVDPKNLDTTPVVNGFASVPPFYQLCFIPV
Cytochrome P450 2D6 (Homo sapiens), sequence (P10635 whole entry, looked up): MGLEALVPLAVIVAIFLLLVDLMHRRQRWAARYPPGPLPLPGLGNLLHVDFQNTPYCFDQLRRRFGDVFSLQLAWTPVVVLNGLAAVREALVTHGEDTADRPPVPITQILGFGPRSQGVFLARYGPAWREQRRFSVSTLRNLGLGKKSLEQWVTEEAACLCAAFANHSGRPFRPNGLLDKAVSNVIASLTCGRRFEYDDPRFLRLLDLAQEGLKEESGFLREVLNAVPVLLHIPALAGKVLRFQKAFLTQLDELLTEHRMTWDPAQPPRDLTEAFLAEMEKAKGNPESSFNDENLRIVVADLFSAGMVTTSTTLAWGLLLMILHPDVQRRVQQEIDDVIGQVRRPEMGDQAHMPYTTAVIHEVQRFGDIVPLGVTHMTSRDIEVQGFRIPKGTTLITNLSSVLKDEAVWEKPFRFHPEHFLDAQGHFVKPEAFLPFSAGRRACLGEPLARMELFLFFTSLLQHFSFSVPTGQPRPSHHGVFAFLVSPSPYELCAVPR

CC(C)CN1CCc2nc(-c3ccccc3)c3c(c2CC1)COC(C)C3 (stereo not given)
inactive: Potency [1] | activity change, negative = inhibition [2] -18.5% [at 11.4 µM] | Potency [3] | Potency [4]

CC1CCC2C(=O)N3C(CCC(C)[C@@H]3c3ccc(-c4ccco4)cc3)C(=O)N2C1c1cccc(N2CCCC2=O)c1 (stereo not given in full)
inactive: Potency [1] | activity change, negative = inhibition [2] 13.4% [at 11.4 µM] | Potency [3] | Potency [4]

Cc1ccc(OC2C(O)COC2/C=C/C#Cc2ccc(C(C)(C)C)cc2)cc1 (stereo not given)
inactive: Potency [1] | activity change, negative = inhibition [2] -23% [at 11.4 µM] and -25.5% [at 11.4 µM] | Potency [3] | Potency [4]

CCOC(=O)[C@]1(C(NC(=O)OC)c2ccco2)CCCC1=O (stereo not given in full)
inactive: Potency [1] | activity change, negative = inhibition [2] -19.8% [at 11.4 µM] | Potency [3] | Potency [4]

COC(=O)CC1=COC(O)C2C(CO)=CC[C@@H]12 (stereo not given in full)
inactive: Potency [1] | activity change, negative = inhibition [2] -14.7% [at 11.4 µM] | Potency [3] | Potency [4]
